Common to all, as to assay: PBM binding z-score (relative to random genomic background probes); higher = stronger binding; sequences stand for … in GC…GCGATTGACAGCGTAGAATGAAGG
Assay [1] has as its system FXR:RXRa (NR concentration 270 nM, RXRa partner concentration 90 nM). A digest of the protocol:
(§1)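 Custom Agilent 4×180K protein-binding microarrays carried double-stranded probes, each with a 34-nt variable region. These regions held direct-repeat seeds, single-nucleotide variants, half-site ablations and random human genomic background sequences. Ligand-free nuclear receptor dimers were incubated on the arrays for 1 h, antibodies against each partner (one per run) detected binding, and scanned fluorescence was regression-normalized. Binding z-scores take the random background probes as reference.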

Assay [2] deals with LXRa:RXRa (NR concentration 270 nM, RXRa partner concentration 90 nM). The procedure, abridged: as §1
Assay [3] deals with LXRa homodimer (NR concentration 270 nM). A digest of the protocol:
as §1

Assay [4] deals with LXRb:RXRa (NR concentration 270 nM, RXRa partner concentration 90 nM). A digest of the protocol: as §1
Assay [5] has as its system LXRb homodimer (NR concentration 270 nM). A digest of the protocol:
as §1

Assay [6] relates to PPARa:RXRa (NR concentration 270 nM, RXRa partner concentration 90 nM). The procedure, abridged: as §1
For assay [7], the system named is PPARg:RXRa (NR concentration 180 nM, RXRa partner concentration 90 nM). A digest of the protocol: as §1
Assay [8] relates to PPARg:RXRa 270nM:90nM, anti-RXR (NR concentration 270 nM, RXRa partner concentration 90 nM). The procedure, abridged: as §1
The subject of assay [9] is PPARg:RXRa 30nM:10nM, anti-RXR (NR concentration 30 nM, RXRa partner concentration 10 nM). The procedure, abridged: as §1
For assay [10], the system named is PPARg:RXRa 90nM:30nM, anti-RXR (NR concentration 90 nM, RXRa partner concentration 30 nM). The procedure, abridged:
as §1

Assay [11] relates to PPARg:RXRa DBDmut IVT, anti-RXR (DBD mutation: RXRa K156A/R161A, NR concentration 270 nM, RXRa partner concentration 90 nM). A digest of the protocol:
as §1

The subject of assay [12] is PPARg:RXRa IVT, anti-PPARg (NR concentration 270 nM, RXRa partner concentration 90 nM). The procedure, abridged:
as §1

Assay [13] has as its system PPARg DBDmut:RXRa IVT, anti-PPARg (DBD mutation: PPARg1 K132A/R137A, NR concentration 270 nM, RXRa partner concentration 90 nM). A digest of the protocol:
as §1

Assay [14] deals with PPARg DBDmut IVT, anti-PPARg (DBD mutation: PPARg1 K132A/R137A, NR concentration 270 nM). The procedure, abridged: as §1
Assay [15] has as its system PPARg homodimer (NR concentration 180 nM). A digest of the protocol:
as §1

The test system of assay [16] is PXR:RXRa (NR concentration 270 nM, RXRa partner concentration 90 nM). A digest of the protocol: as §1
For assay [17], the system named is PXR homodimer (NR concentration 270 nM). A digest of the protocol:
as §1

Assay [18] deals with RARa:RXR (NR concentration 270 nM, RXRa partner concentration 90 nM). The procedure, abridged:
as §1

Assay [19] relates to RARa homodimer (NR concentration 270 nM). The procedure, abridged: as §1
Assay [20] concerns RARb:RXRa (NR concentration 270 nM, RXRa partner concentration 90 nM). A digest of the protocol: as §1

CTCGAACGGTCGGTTGAGGTGAGTATACGGATAA: the PBM binding z-score in assay [1] was 0.102; in assay [2] it was -0.565; in [3] it was -0.727; in assay [4], -0.59; in [5] it was -0.761; in assay [6] it was -0.3. In addition, the PBM binding z-score in assay [7] is -0.199; in assay [8], -0.622; in assay [9], -0.623; in assay [10] it was -0.601; in assay [11], -0.509; in assay [12], -0.343. For the same sequence, the PBM binding z-score was -0.772 in assay [13]; -0.429 in assay [14]; -1.41 in [15]; -0.224 in [16]; -0.776 in assay [17]; 0.779 in assay [18]. The PBM binding z-score in [19] was -1.48; in [20] it was 0.604.

Take AGAATGAGGTTGCCAAAGATCAGGGAAACGCTTG: the PBM binding z-score in assay [1] is 0.0162; in [2], 0.364; in [3], -0.555; in assay [4], 0.0727; in [5], -0.656; in [6], 0.857. In addition, the PBM binding z-score is 0.786 in [7]; 0.932 in assay [8]; 0.289 in assay [9]; 0.435 in assay [10]; -0.0771 in assay [11]; -0.145 in [12]. In addition, the PBM binding z-score is -0.469 in assay [13]; -0.747 in assay [14]; -0.291 in [15]; 0.0324 in assay [16]; -0.465 in [17]; 0.398 in assay [18]. In addition, the PBM binding z-score in [19] was -0.509; in assay [20], 0.286.

For CGAACTAGGTCACAACAGGACAGTGAAGGATGAT, the PBM binding z-score is 3.29 in assay [1]; 4.76 in [2]; 0.422 in assay [3]; 2.17 in [4]; 0.119 in assay [5]; 4.65 in [6]. Also, the PBM binding z-score came to 7.81 in assay [7]; 6.57 in assay [8]; 3.9 in [9]; 6.22 in [10]; 8.41 in assay [11]; 8.69 in assay [12]. In addition, the PBM binding z-score in [13] was 2.32; in assay [14], 1.05; in assay [15], 1.54; in [16], 1.85; in assay [17], 0.241; in [18] it was 1.87. Further, the values for the PBM binding z-score in assay [19] and in [20] were 0.573 and 3.79, respectively.

Consider CCTTACGGGTCACTGACAGGTTGTAGCATTTGGA, for which the PBM binding z-score in assay [1] is 5.1; in assay [2], 3.61; in [3], 0.156; in assay [4] it was 3.17; in [5] it was -0.356; in assay [6], 4.93. For the same sequence, the PBM binding z-score in [7] stood at 4.26; in assay [8], 4.06; in [9], 0.971; in assay [10] it was 2.97; in assay [11], 3.45; in [12], 3.69. Also, the PBM binding z-score in assay [13] was 0.239; in assay [14], -0.219; in [15] it was 2.3; in assay [16], 3.28; in [17], -0.0802; in assay [18], 4.11. The PBM binding z-score in assay [19] turned out to be 0.949; in [20] it was 3.79.

As for ACTCGGAGGACCAAGGTCAGAGCTACGCCAGTGA, the PBM binding z-score was 1.21 in [1]; 0.987 in assay [2]; -0.312 in assay [3]; 0.779 in [4]; -0.603 in assay [5]; 1.79 in assay [6]. The PBM binding z-score in assay [7] is 0.947; in assay [8] it was 1.31; in assay [9], 0.277; in assay [10], 0.773; in [11], -0.502; in assay [12] it was 0.431. Also, the PBM binding z-score in [13] is -1.19; in [14], -0.608; in assay [15], 1.18; in assay [16], 1.34; in [17] it was 0.0514; in assay [18], 1.88. In addition, the figures for the PBM binding z-score in [19] and in assay [20] were -0.14 and 2.86, respectively.

TCATATAGGTAAACAGGTGAAAGCCCGTAAGTTA: the PBM binding z-score in assay [1] is 0.95; in assay [2], 1.13; in assay [3], 0.0822; in [4], 0.763; in assay [5], -0.22; in assay [6], 2.4. Further, the PBM binding z-score in [7] was determined as 2.7; in [8], 3.37; in [9], 3.79; in [10], 3.69; in assay [11] it was 4.79; in assay [12], 4.53. The PBM binding z-score came out at 1.26 in assay [13]; 0.658 in assay [14]; 0.824 in assay [15]; 0.744 in assay [16]; 0.0524 in assay [17]; 1.07 in assay [18]. In addition, the values for the PBM binding z-score in assay [19] and in assay [20] were 1.58 and 0.738, respectively.

As to CGAACTAGGTCATTGATAGGACAGTGAATAGTAA, the PBM binding z-score is 3.4 in assay [1]; 2.63 in [2]; 0.471 in assay [3]; 1.82 in assay [4]; -0.194 in assay [5]; 4.38 in assay [6]. The PBM binding z-score in assay [7] is 7.14; in [8], 5.99; in [9] it was 3.25; in [10], 5.56; in [11], 7.92; in assay [12] it was 8.26. The PBM binding z-score was 4.2 in [13]; 1.01 in assay [14]; 1.71 in [15]; 1.43 in [16]; 0.351 in [17]; 1.93 in [18]. Also, the PBM binding z-score was found to be 0.346 in assay [19] and 3.4 in [20].

The values are drawn from the supplement of paper PMC6555819.
